SRC1 inh: inhibits human SRC1 coactivator | 0.12% of 360,000 active | HEK293 GAL4-SRC1 luciferase reporter, luminescence | Q15788 | inhibition, % at 3.6 µM;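 active = inhibition above the campaign mean plus 3 SD, with each screening campaign given its own cutoff, cut at about 60% in these data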
Shn3 inh set2: reduces Shn3 3'UTR luciferase signal in osteoblasts; Clone20 osteoblast Shn3 3'UTR firefly luciferase, 24 h; inhibition, % at 12.5 µM; 0.52% of 360,000 active; AID 588674;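 active = mean inhibition of at least 75% with every replicate also reaching 75%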
Gli-Sufu antag: Gli-Sufu pathway antagonism; Sufu-KO-LIGHT fibroblasts, Gli luciferase reporter luminescence; inhibition, % at 5 µM; 0.74% of 340,000 active;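 active = inhibition above about 55%, limit read from the data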
NR5A2 inv ag: suppresses constitutive activity of human LRH-1; HEK293T StAR-luciferase reporter, LRH-1 transfected, 24 h; inhibition, % at 3.6 µM; 0.13% of 360,000 active;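 active = inhibition above the mean inhibition of all tested compounds plus 3 SD, cut at about 73% in these data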
NCOA2 inhibitor: human SRC2 (NCOA2) inhibition | 0.17% of 370,000 active | inhibition, % at 9 µM | Q15596 | HEK293 GAL4-SRC2 luciferase reporter, luminescence | AID 651957;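 active = inhibition above the mean inhibition of all tested compounds plus 3 SD, set per campaign, cut at about 52% in these data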
Target sequence (Q15596 whole entry, looked up, the tested form may be a part): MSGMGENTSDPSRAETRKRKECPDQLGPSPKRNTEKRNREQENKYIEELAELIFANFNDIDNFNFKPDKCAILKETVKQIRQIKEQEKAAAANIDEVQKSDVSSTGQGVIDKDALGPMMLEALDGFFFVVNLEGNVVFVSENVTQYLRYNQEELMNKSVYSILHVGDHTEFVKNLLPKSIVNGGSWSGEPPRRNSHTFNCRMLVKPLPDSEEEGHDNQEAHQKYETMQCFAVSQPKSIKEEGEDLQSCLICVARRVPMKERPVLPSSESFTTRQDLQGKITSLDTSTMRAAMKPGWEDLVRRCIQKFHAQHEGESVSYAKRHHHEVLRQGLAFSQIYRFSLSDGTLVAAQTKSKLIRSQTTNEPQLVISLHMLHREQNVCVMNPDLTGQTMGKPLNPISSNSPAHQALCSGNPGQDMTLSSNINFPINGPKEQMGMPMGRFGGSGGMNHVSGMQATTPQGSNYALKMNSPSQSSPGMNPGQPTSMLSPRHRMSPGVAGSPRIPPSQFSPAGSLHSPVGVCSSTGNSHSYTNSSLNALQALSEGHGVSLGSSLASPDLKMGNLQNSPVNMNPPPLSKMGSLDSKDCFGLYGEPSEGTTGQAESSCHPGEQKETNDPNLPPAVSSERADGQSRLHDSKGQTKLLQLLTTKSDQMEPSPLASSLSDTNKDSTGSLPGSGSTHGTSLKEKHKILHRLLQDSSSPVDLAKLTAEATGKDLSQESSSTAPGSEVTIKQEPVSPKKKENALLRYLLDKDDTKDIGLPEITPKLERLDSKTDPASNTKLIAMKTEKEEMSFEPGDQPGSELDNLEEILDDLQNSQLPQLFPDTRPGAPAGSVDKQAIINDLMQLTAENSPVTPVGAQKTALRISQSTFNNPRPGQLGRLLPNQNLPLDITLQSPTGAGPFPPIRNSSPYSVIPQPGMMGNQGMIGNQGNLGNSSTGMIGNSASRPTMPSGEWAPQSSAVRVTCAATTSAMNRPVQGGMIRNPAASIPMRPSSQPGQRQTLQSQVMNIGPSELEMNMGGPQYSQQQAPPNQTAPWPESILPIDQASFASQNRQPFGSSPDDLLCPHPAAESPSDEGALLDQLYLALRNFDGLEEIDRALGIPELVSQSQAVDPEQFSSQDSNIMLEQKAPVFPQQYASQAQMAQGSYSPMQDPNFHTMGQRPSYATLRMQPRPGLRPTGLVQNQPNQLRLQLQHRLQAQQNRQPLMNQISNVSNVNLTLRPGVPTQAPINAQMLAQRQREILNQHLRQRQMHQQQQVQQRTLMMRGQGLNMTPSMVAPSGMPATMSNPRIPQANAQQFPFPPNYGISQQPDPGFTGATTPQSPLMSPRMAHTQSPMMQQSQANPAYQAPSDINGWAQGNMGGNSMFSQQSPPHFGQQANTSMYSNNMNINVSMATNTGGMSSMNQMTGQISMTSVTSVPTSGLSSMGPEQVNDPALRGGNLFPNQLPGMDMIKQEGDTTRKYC
SRC3 inh: human NCOA3 inhibition | HEK293 GAL4-SRC3 luciferase reporter, luminescence | inhibition, % at 3.6 µM | Q9Y6Q9 | 0.17% of 360,000 active | AID 588352;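 active = inhibition above a per-campaign cutoff, the mean of all compounds plus 3 SD, cut at about 60% in these data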;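 note: higher means less SRC3-driven luciferase light from the GAL4 reporter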
A number is an active result; - = inactive; . = not tested or not shown. This is a sample that favours compounds with a hit; in the whole collection about 1.1% have one here.

SMILES | SRC1 inh | Shn3 inh set2 | Gli-Sufu antag | NR5A2 inv ag | NCOA2 inhibitor | SRC3 inh
CCOc1ccc(CCNC(=O)c2cc3sccc3n2CC)cc1OC | . | . | . | . | - | .
CCOc1ccc(C(=O)C(CCC(CN(C)C)C(=O)c2ccc(OCC)cc2)CN(C)C)cc1 (stereo unspecified) | - | 98.2 | - | 88.2 | - | -
Cc1c(C#N)c(NC(=O)CCl)n(Cc2ccccc2)c1C | - | 95 | - | - | - | -
CC1CCCCC1N(C(=O)c1cc(C2CC2)on1)C1CCCCCC1 (stereo unspecified) | . | . | . | . | - | .
CCOC(=O)C1CCCCN1C(=O)CCc1c(C)nc2cc(-c3ccccc3)nn2c1C (stereo unspecified) | - | - | - | - | 70.1 | -
c1ccc2cc(Cn3ccc4ccc(-c5ccc6cc[nH]c6c5)cc43)ccc2c1 | . | . | . | . | - | .
COC(=O)C1CN(Cc2ccc(Cl)cc2)CCS(=O)(=O)N1Cc1cn(Cc2ccc(Cl)cc2)nn1 (stereo unspecified) | . | . | . | . | - | .
O=C(Nc1nc2cc3c(cc2s1)OCCO3)C1=COCCO1 | - | 88 | - | - | 68 | 65
CC(C)(C)c1ccc(/C=C(\c2nc3ccccc3[nH]2)S(=O)(=O)c2ccccc2)cc1 | - | 94.0 | - | - | . | -
COC1=C[C@H](C(=O)NCc2ccccc2)[C@H](C)[C@@H](c2ccccc2)CC1=O | . | . | . | . | - | .
Cc1cccc(CSc2cccc3cccnc23)c1 | - | 96 | - | - | - | -
COc1ccc(Nc2nc(OC)nc(OC)n2)cc1 | - | - | - | - | - | -
Cn1cc([N+](=O)[O-])c(C(=O)Nc2cc(Oc3ccccc3)cc([N+](=O)[O-])c2)n1 | - | 96 | - | - | - | -
COc1ccc(-n2c(C)c([N+](=O)[O-])c3ccc(O)c(CN(C)C)c32)cc1 | 69 | - | - | - | 54 | -
CCC(=O)Nc1ccc(NC(=O)c2oc3ccccc3c2C)cc1 | - | - | - | - | 58 | -
Cc1nn(C)cc1C(=O)Nc1cc(Oc2ccc(Cl)cc2)cc([N+](=O)[O-])c1 | - | - | - | - | . | -
O=C(CCSc1nc2ccccc2s1)N/N=C/c1c(O)ccc2ccccc12 | - | 87 | - | - | - | -
CC(C)(C)c1cc(CCC(=O)NNC(=S)NC(=O)c2ccccc2)cc(C(C)(C)C)c1O | - | - | 59 | - | . | -
COc1cccc(CN(C)C(=O)c2cccc(S(=O)(=O)N3CCN(c4ccccc4)CC3)c2)c1 | - | 85 | . | - | - | -
CC(=O)NC(c1ccco1)c1cc(Cl)c2cccnc2c1O (stereo unspecified) | - | - | . | - | - | -
COC(=O)c1cccc(N2C(=O)C[C@](Sc3ccc(OC)cc3)(C(=O)N3CCOCC3)[C@H]2c2ccc(OC)cc2)c1 | . | . | . | . | - | .
Cc1cccc(NC(=O)CSc2nc3ccccc3c(=O)n2C)c1C | - | 87 | . | - | - | -
Cc1ccc(NC(=O)c2ccc([N+](=O)[O-])o2)c(C)c1 | - | - | - | - | - | -
COc1ccc(Cl)cc1Nc1nc(-c2sc(NC(=O)C(C)(C)C)nc2C)cs1 | 72 | - | - | - | - | -
Cc1cc(C)n(-c2cc(-n3nc(C)cc3C)ncn2)n1 | - | 96.2 | - | - | - | -
SMILES | SRC1 inh | Shn3 inh set2 | Gli-Sufu antag | NR5A2 inv ag | NCOA2 inhibitor | SRC3 inh
Cc1ccc(Cl)cc1N1CCN(C(=O)C2CCC(=O)N(C3CCCCCC3)C2)CC1 (stereo unspecified) | - | 86 | - | - | - | -
Cc1ccccc1C(=O)N(C)[C@H]1C[C@H]2c3[nH]c4c(-c5ccc6c(c5)OCO6)cccc4c3CCN2C[C@H]1[C@H](C)O | . | . | . | . | - | .
Cc1ccc(-n2c(SCC(=O)Nc3ccc4c(c3)OCCO4)nnc2-c2cnccn2)cc1 | . | . | . | . | - | .
O=C(NCc1cccnc1)/C(=C\c1ccc(-c2ccc(Cl)c(Cl)c2)o1)S(=O)(=O)c1ccccc1 | - | 98 | - | - | 61 | 85
Cc1ccc(S(=O)(=O)c2ccc([N+](=O)[O-])o2)cc1 | - | 95 | - | - | - | -
Cc1ccc(OCc2nnc(SCC(=O)Nc3ccc(S(N)(=O)=O)cc3)n2-c2ccc(Cl)cc2)cc1 | . | . | . | . | - | .
Cc1nc2ncccn2c1-c1csc(Nc2ccccc2)n1 | - | - | - | - | - | -
COc1ccc(-n2c(C(C)n3nc(C)c([N+](=O)[O-])c3C)n[nH]c2=S)cc1 (stereo unspecified) | - | - | - | - | - | -
CCC(=O)Nc1ccc(NC(=S)NC(=O)c2oc3ccccc3c2C)cc1 | - | - | - | - | - | -
COc1ccccc1NC(=O)Nc1nc(C(N)Cc2ccc(C(F)(F)F)cc2)cs1 (stereo unspecified) | - | 82 | . | - | - | -
CCC(CC)CC1CN2CCc3cc(OC)c(OC)cc3C2CC1(O)CC (stereo unspecified) | - | 85 | . | - | - | -
Cc1nnsc1C(=O)N/N=C/c1ccccc1 | - | - | - | - | - | -
NC(=O)C1CCN(C2=C(NS(=O)(=O)c3ccc(Br)cc3)C(=O)c3ccccc3C2=O)CC1 | - | - | - | - | - | -
CSc1ccc(CN(C)C(=O)c2cccc(S(=O)(=O)N3CCN(Cc4ccccc4)CC3)c2)cc1 | - | 88 | - | - | - | -
O=C(CN1C(=O)c2ccccc2S1(=O)=O)c1ccccc1Cl | - | - | . | - | 57 | -
O=C(Nc1ccc2nc3n(c(=O)c2c1)CCCC3)c1cc([N+](=O)[O-])ccc1F | - | 91 | - | - | . | -
Oc1ccc(Nc2nc(N3CCCC3)c3ccccc3n2)cc1 | - | - | 58 | - | - | -
C(=Cc1cnc2ccccc2n1)c1ccc2c(c1)OCO2 | - | 86 | . | - | - | -
C=C(CN(C)C)C(=O)c1ccc(OC2OC(COC(C)=O)C(OC(C)=O)C(OC(C)=O)C2OC(C)=O)cc1 (stereo unspecified) | - | 98 | - | - | - | -
CC1(C)CC(=O)C=C(Nc2ccccc2NC(=O)c2cccc(F)c2F)C1 | . | . | . | . | - | .
O=C1C(Cl)=C(Nc2ccc3cn[nH]c3c2)C(=O)c2ccccc21 | - | 96 | - | - | 88 | -
O=C(OC12CCCN(C1)/C(=C/c1ccncc1)C2)C1CCCCC1 (stereo unspecified) | . | . | . | . | - | .
COc1ccc(-n2c(SCC(=O)Nc3ccc(S(=O)(=O)Nc4nccs4)cc3)nnc2-c2ccccc2)cc1 | . | . | . | . | - | .
CN1CCN(Cc2c(O)ccc3occ(C(=O)c4ccccc4)c23)CC1 | - | - | - | - | - | -
